Results filed as inconclusive are left out. Activity calls are given as the source filed them. Unless noted, the rule behind the calls is not given here.
How the values were obtained:
[1] = qHTS profiling of the MIPE4 collection as inhibitors of Plasmodium falciparum (DD2) proliferation (AID 743345); settings: P. falciparum Dd2 in erythrocytes, SYBR Green DNA, 72 h; at 28.5 µM (top of the series) unless noted
Outline: (§1)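 Parasite DNA was quantified by SYBR Green I fluorescence (ex 485, em 535 nm) after overnight lysis in saponin/Triton buffer at room temperature. Cultures at 0.3% parasitemia and 2.5% hematocrit were first exposed to compound for 72 h at 37 C; signals were normalised to artemisinin (0.29 uM) and vehicle wells.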

[2] = qHTS profiling of the MIPE4 collection as inhibitors of Plasmodium falciparum (DD2) proliferation (Rep 2) (AID 743346); settings: P. falciparum Dd2 in erythrocytes, SYBR Green DNA, 72 h; at 28.5 µM (top of the series) unless noted
Outline: as §1

[3] = qHTS profiling of the MIPE4 collection as inhibitors of Plasmodium falciparum (HB3) proliferation (AID 743347);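 note: plate controls were DMSO vehicle wells for no effect and artemisinin wells for full effect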; settings: P. falciparum HB3 in erythrocytes, SYBR Green DNA, 72 h; at 28.5 µM (top of the series) unless noted
Outline: as §1

[4] = High-throughput drug toxicity screening in the BPDCN cell line Gen2.2 (AID 1224824); settings: Gen2.2 BPDCN cells; at 45.8 µM (top of the series) unless noted;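 note: cells exposed to compounds for 48 h before reading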
Outline: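 Gen2.2 cells (500/well) in phenol red-free RPMI with 10% FBS were exposed to compounds for 48 h at 37 °C, 5% CO2. Viability was read by CellTiter-Glo luminescence and normalized to DMSO (100%) and 9.2 uM bortezomib (0%).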

[5] = High-throughput drug toxicity screening in the BPDCN cell line Cal-1 (AID 1224825); settings: Cal-1 BPDCN cell viability, qHTS; at 45.8 µM (top of the series) unless noted
Outline: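 CellTiter-Glo luminescence after 48 h compound exposure; percent activity scaled with DMSO as 100% and bortezomib (9.2 uM final) as 0%. Cal-1 cells seeded at 500/well in RPMI, 10% FBS, no phenol red.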

[6] = qHTS assay for measurement of the activity of small molecule inhibitors on Zika virus induced Caspase-3 activity in human iPSC derived neural progenitor cells (hNPCs) (AID 1224857; active = well fitted curve in the direction sought with a large enough effect; an effect the other way counts as inactive or inconclusive; note: % of control where 0% means no effect; nearly all actives have a fitted effect of over 65% in size)
Outline: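 After overnight (16–20 h) culture at 350 cells/well, hNPCs get compound, then ZIKV 2 FFU/cell one hour later. Six hours on, Caspase-Glo 3/7 is added and luminescence measured.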

[7] = qHTS Screen of the MIPE 4.0 Collection Against Ewings Sarcoma (RDES) (AID 1259252; active = well fitted curve in the direction sought with a large enough effect; an effect the other way counts as inactive or inconclusive; note: nearly all actives have a fitted effect of over 35% in size; note: potency is the fitted concentration of half-maximal effect)
Outline: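 Dose series incubated 48 h with cells in RPMI plus 5% FBS, glutamine and penicillin/streptomycin; cell viability then quantified via CellTiter-Glo.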

[8] = qHTS Assay for Identifying Gametocytocidal Compounds (AID 743244; active = well fitted curve in the direction sought with a large enough effect; an effect the other way counts as inactive or inconclusive; note: potency is the fitted concentration of half-maximal effect;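 for max response: % is set by controls: 0 for no effect and ±100 for the full control effect; actives lower the fluorescent signal which means gametocytes are killed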); settings: P. falciparum 3D7 stage III-V gametocytes, alamarBlue, 72 h; max response: stronger effect = lower value
Outline: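 Using 20,000 stage III–V 3D7 gametocytes per well, compounds were incubated 72 h under 37 °C/5% CO2. Viability was then assessed by 24 h alamarBlue reduction, measured fluorometrically at 525/598 nm.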

[9] = qHTS profiling for inhibitors of Plasmodium falciparum (3D7) proliferation (AID 743322);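 note: infected erythrocytes exposed to compound for 72 h before lysis; 100% = DMSO vehicle wells and 0% = 0.29 µM artemisinin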; settings: P. falciparum 3D7 proliferation; at 28.7 µM (top of the series) unless noted
Outline: as §1

[10] = qHTS profiling for inhibitors of Plasmodium falciparum (DD2) proliferation (AID 743323); settings: lower = more inhibition; at 28.7 µM (top of the series) unless noted
Outline: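 1536-well qHTS; infected RBCs 0.3% parasitemia/2.5% Hct final; cpd 72 h 37 C 5% CO2; lysis buffer + SYBR Green I, o/n RT dark; FI 485/535; norm. to 0.29 uM artemisinin and DMSO, plate-stack corrected.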

[11] = qHTS profiling of the MIPE4 collection as inhibitors of Plasmodium falciparum (3D7) proliferation (AID 743344);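 note: scaled between DMSO vehicle wells and 0.29 µM artemisinin as full inhibition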; settings: P. falciparum 3D7 in erythrocytes, SYBR Green DNA fluorescence, 72 h; at 28.5 µM (top of the series) unless noted
Outline: as §1

[12] = qHTS profiling for inhibitors of Plasmodium falciparum (HB3) proliferation (AID 743324; active = well fitted curve in the direction sought with a large enough effect; an effect the other way counts as inactive or inconclusive;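 note: 100% = DMSO vehicle wells and 0% = artemisinin-treated control wells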); settings: Plasmodium falciparum HB3 blood-stage proliferation; at 28.7 µM (top of the series) unless noted
Outline: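 SYBR Green fluorescence (485 ex/535 em) of lysed cultures, incubated overnight at room temperature in the dark, quantifies parasite DNA. Infected erythrocytes at 0.3% parasitemia and 2.5% hematocrit were exposed 72 h; values normalized to DMSO and 0.29 uM artemisinin controls.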

[13] = qHTS assay for measurement of the activity of small molecule inhibitors on Zika virus induced Caspase-3 activity in human astrocytoma cells (AID 1224859; active = well fitted curve in the direction sought with a large enough effect; an effect the other way counts as inactive or inconclusive;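 note: plate controls were ZIKV-infected untreated cells for no effect and uninfected cells for full effect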)
Outline: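 Inhibition of Zika-induced caspase-3/7 activity: SNB-19 cells, 1 h compound pretreatment, ZIKV 2 FFU/cell for 6 h at 37 C, Caspase-Glo luminescence read-out.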

SMILES	parasite growth remaining, % of DMSO control (lower = more inhibition) [1]	parasite growth, % of control (lower = inhibition) [2]	growth, % of control [3]	cell viability, % of control (lower = more cytotoxic) [4]	viability (% of control) [5]	Potency [6]	Potency [7]	Potency [8]	remaining parasite growth % (stronger effect = lower value) [9] [%]	activity, percent of control [10] [%]	parasite growth, % of DMSO control [11]	max response [8]	remaining proliferation (% of control), lower = more inhibition [12] [%]	Potency [13]
NC1(C(=O)N[C@@H](CCO)c2ccc(Cl)cc2)CCN(c2ncnc3[nH]ccc23)CC1	85.9%	24.5%	97.9%	6.91%	27.4%	inactive	3.72 µM (active)	–	–	–	–	–	–	–
CCNC(=O)c1noc(-c2cc(C(C)C)c(O)cc2O)c1-c1ccc(CN2CCOCC2)cc1	7.71%	9.57%	4.24%	14.2%	7.68%	inactive	0.105 µM (active)	0.0469 µM (active)	0.155	0.689	5.56%	–	–	–
CC(C)CN(C[C@@H](O)[C@H](Cc1ccccc1)NC(=O)O[C@H]1CO[C@H]2OCC[C@H]21)S(=O)(=O)c1ccc(N)cc1	19.4%	101%	8.15%	118%	117%	inactive	2.09 µM (active)	–	–	–	42.7%	-5.35% (inactive)	–	–
c1ccc(-c2oc3ncnc(NC[C@@H]4CCCO4)c3c2-c2ccccc2)cc1	72.4%	41.6%	19.8%	343%	42.1%	inactive	–	–	–	–	36.2%	–	–	–
O=C(O)C1=CC(O)C(O)[C@H](O)C1 (stereo partly drawn)	55.1%	86.5%	51.8%	146%	105%	inactive	inactive	–	–	–	92.4%	–	–	–
CN(C)N=Nc1nc[nH]c1C(N)=O	94.4%	87.6%	61.9%	123%	121%	inactive	18.7 µM (active)	–	–	–	86.1%	–	–	–
CN[C@H]1[C@@H](O[C@@H]2[C@H](O[C@@H]3[C@@H](O)[C@@H](O)[C@@H](N=C(N)N)[C@@H](O)[C@@H]3N=C(N)N)O[C@H](C)[C@@]2(O)C=O)O[C@@H](CO)[C@@H](O)[C@H]1O	94.4% [at 9.64 µM]	87.4% [at 9.64 µM]	89.1% [at 9.64 µM]	122% [at 15.3 µM]	118% [at 15.3 µM]	inactive	inactive	–	–	–	99% [at 9.64 µM]	–	–	–
CC(C)Oc1cc(Nc2nc(N[C@@H](C)c3ccc(F)cn3)ncc2Cl)[nH]n1	10.8%	23.2%	14.7%	93%	15.5%	inactive	16.6 µM (active)	2.35 µM (active)	3.18	5.44	9.44%	–	3.28	–
OC[C@H]1O[C@@H](O[C@H]2[C@@H](O)[C@@](O)(CO)O[C@@H]2CO)[C@H](O)[C@@H](O)[C@@H]1O	72.5%	79.8%	88%	137%	96.1%	inactive	inactive	–	–	–	87.6%	–	–	–
NC(=O)c1noc([C@H](CCCC2CCCCC2)CC(=O)NO)n1	125%	30.9%	48.3%	20%	7.18%	inactive	8.33 µM (active)	–	–	–	33.9%	–	–	–
CC(C)CN(C[C@H](O)[C@H](Cc1ccccc1)NC(=O)O[C@H]1CCOC1)S(=O)(=O)c1ccc(N)cc1	–	56.3%	42.8%	149%	97.6%	inactive	16.6 µM (active)	–	–	–	6.57%	–	–	–
CC(=O)N1CCN(c2ccc(OCc3nn(C)c(C)c3-c3cccc4c(CCCOc5cc(C)c(Cl)c(C)c5)c(C(=O)O)n(Cc5cccnc5)c34)cc2)CC1	–	13.7%	6.27%	7.74%	2.47%	inactive	20.9 µM (active)	–	–	–	5.72%	–	–	–
O=C(O)CCC=CCC[C@@H]1[C@H](N2CCCCC2)[C@@H](O)C[C@@H]1OCc1ccc(-c2ccccc2)cc1	92.8%	62.3%	63%	169%	63%	inactive	inactive	–	–	–	67.9%	–	–	–
O=S(=O)(O)c1ccc2cc(N=Nc3cc(S(=O)(=O)O)c4cccnc4c3O)ccc2c1	87.9%	77.8%	47.7%	63.9%	89.1%	inactive	18.7 µM (active)	–	–	–	84.5%	–	–	–
COc1c(C)cnc(Cn2cnc3c(Cl)nc(N)nc32)c1C	49.8%	31.8%	21.1%	9.9%	18.7%	inactive	0.187 µM (active)	23.5 µM (active)	40.5	31.4	28.9%	–	9.05	–
C#CCN(C)CC1=Cc2ccccc2Oc2ccccc21	76.6%	63.1%	25.1%	124%	98%	inactive	inactive	–	–	–	51.9%	–	–	–
COc1cccc(OC)c1-c1cc(C(=O)NC2(C(=O)O)C3CC4CC(C3)CC2C4)nn1-c1ccnc2cc(Cl)ccc12 (stereo not drawn)	33.7%	29.8%	7.09%	119%	128%	–	inactive	–	23.7	56.1	31.4%	42.4% (inactive)	47.3	inactive
COC(=O)Nc1ccc(-c2nc(N3CCOCC3)c3cnn(C4CCN(C(=O)OC)CC4)c3n2)cc1	14.3%	27.4%	7.52%	8.32%	4.85%	–	0.0372 µM (active)	–	3.29	7.64	–	6.16% (inactive)	0.698	inactive
CCN1CCC(n2cc(CNc3cc(Cl)c4ncc(C#N)c(Nc5ccc(F)c(Cl)c5)c4c3)nn2)CC1	12.5%	12.3%	7.52%	35.5%	36.8%	–	–	–	–	–	–	–	–	inactive
C[C@H](c1ccc(F)cc1CCCC(=O)O)N(c1cc(F)ccc1F)S(=O)(=O)c1ccc(Cl)cc1	42.9%	35.7%	47.7%	144%	92.6%	–	18.7 µM (active)	–	–	–	48.3%	–	–	inactive

Reference: PubChem BioAssay (NCATS)
